The record followed here is paper PMC5540273 (PLoS ONE, 2017).
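Also: KINOMEscan kinase panel screen.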

The subject of one test is EPHA1. Particulars: concentration: 1 μM, replicates: in singlicate; n = 1.
Regarding `Nc1ncnc2c1nc(-c1ccccc1)n2-c1ccccc1` [SKF-97293], the “%Inh” value worked out at 22%.
As to `Cl.NC(=O)c1cccc(Nc2nccc(Nc3ccc(Oc4c(Cl)cccc4Cl)c(Cl)c3)n2)c1` [GW659009], the “%Inh” value is 0%.
On the same count and under the same terms, for `Cc1ccc(F)c(C(=O)Nc2cccc(-c3nn4ccccc4c3-c3ccnc(Nc4cccc(F)c4)n3)c2)c1F` [GSK361061] the value was 32%; for `COc1cccc(-c2ccc3c(NC(=O)C4CC4)n[nH]c3n2)c1` [SB-710903], 20%.
Turning to `CC(=O)N1CCN(c2ccc(Nc3nccc(-c4sc(C(C)C)nc4-c4cccc(NS(=O)(=O)c5cccc(Cl)c5)c4)n3)cn2)CC1` [GSK1660437], the “%Inh” value worked out at 71%.
The same measure, in the same setting: the figure for `C[C@@H]1CC[C@@H](C(=O)Nc2ccccc2)CN1c1cc(-c2ccc3c(N)n[nH]c3c2)nc(N)n1` [GSK2286062] is 1%.
As for `Clc1ccc(-c2nn3ncccc3c2-c2ccnc(Nc3ccc4c(c3)OCCO4)n2)cc1` [GW829116], the “%Inh” value was found to be 0%.
Consider `Cc1ccc(C(=O)N2CC[C@@H](O)C2)cc1-n1c(C)cc(OCc2ccc(F)cc2F)c(Br)c1=O`, for which the “%Inh” value was determined as 78%.
Still for that read-out and setting: the figure for `CC(=O)Nc1nc2cnc(Nc3cc(NC(=O)c4cccc(C5(C#N)CC5)c4Cl)ccc3C)nc2s1` is 70%; for `c1ccc(-c2cnc3nccnn23)cc1` [AH20685] it is 0%.
Same read-out and setting: for `CCn1c(-c2nonc2N)nc2c(C#CC(C)(C)O)nc(OC[C@H](N)c3ccccc3)cc21` [GSK943949] the value was 2%; for `Cl.Cl.NCC(C(=O)Nc1cc(Br)c(-c2ccnc3[nH]ccc23)s1)c1ccccc1` (centres unmarked) [GSK1269851], 83%; for `COc1cccc(C2=C(Nc3ccc(Cl)c(C(=O)O)c3)C(=O)NC2=O)c1` [SB-390769], 1%.
Take `Cc1cccc(Nc2nc(N[C@H]3CCNC3)ncc2C(N)=O)c1.Cl` [GSK2197149]: the “%Inh” value is 0%.

The subject of a further test is EPHA2. Particulars: concentration: 1 μM, replicates: in singlicate; n = 1.
On to `Cc1ccc(C(=O)Nc2ccc(Nc3ccnc4cc(-c5nccs5)ccc34)cc2O)cc1.Cl` [GW494702], for which the “%Inh” value came out at 15%.
As for `CC(C)c1nc(-c2cccc(NS(=O)(=O)c3c(F)cccc3F)c2F)c(-c2ccnc(Nc3ccc(N4CCOCC4)nc3)n2)s1` [GSK2008607], the “%Inh” value is recorded as 86%.
Same read-out and setting: the figure for `Cl.c1ccc(-c2ccc3c(Nc4ccc5[nH]ccc5c4)ccnc3c2)nc1` [GW440138] is 1%.
Still for that read-out and setting: the figure for `Nc1ncc(-c2cccnc2)c2scc(-c3ccc4c(c3)CCN4C(=O)Cc3ccccc3)c12` [GSK683281] is 8%; for `COc1cc(Nc2nccc(-c3c(-c4cccc(NC(=O)c5c(F)cccc5F)c4)nn4ccccc34)n2)cc(OC)c1OC` [GSK323521] it is 16%.
`CCc1ccc(-c2ccc3c(c2)-c2c(cnn2C)S(=O)(=O)N3C)cc1`: the “%Inh” value is given as 0%.
Still for that read-out and setting: for `COC(=O)Nc1nc2cc(Oc3ccc(NC(=O)Nc4cc(C(F)(F)F)ccc4F)cn3)ccc2[nH]1.Cl.Cl` [GW681170] the value was 92.3%; for `Cc1occc1-c1ncc(OC[C@@H](N)Cc2c[nH]c3ccccc23)cc1-c1ccc2[nH]nc(C)c2c1.O=C(O)C(F)(F)F` [GSK682037], 9%.
The same measure, in the same setting: the figure for `O=C(Nc1cccc(Oc2ccc3nc(NC(=O)C4CC4)cn3n2)c1)c1ccccc1C(F)(F)F` is 29%; for `CSc1cccc2c(-c3ccncn3)c(-c3ccc(F)cc3)nn12` [GW514786] it is 7%; for `COc1cc(Nc2ncc3c(C)nc(-c4cc5ccccc5[nH]4)n3n2)cc(OC)c1OC` [GW869516] it is 49%.
On the same count and under the same terms, the figure for `O=C(Nc1cccc(-c2nn3ccccc3c2-c2ccnc(Nc3cccc(C(F)(F)F)c3)n2)c1)c1c(F)cccc1F` [GSK292658] is 8%.
With `CNC(=O)c1ccccc1Nc1nc(Nc2ccc(N3CCOCC3)cc2)ncc1Cl.Cl` [GSK1576028], the “%Inh” value turned out to be 53%.
The same measure, in the same setting: for `Cl.c1ccc(-c2ccc3c(Nc4ccc5[nH]ncc5c4)ccnc3c2)nc1` [GW440137] the value was 0%.
Same read-out and setting: for `Cl.Cl.NCC(NC(=O)c1cc(-c2ccccc2)c(-c2ccnc3[nH]ccc23)s1)c1ccccc1` (centres unmarked) [GSK1321561] the value was 21%.
The same measure, in the same setting: for `COc1cc2c(cc1OCCN1CCNCC1)ncc1c3ccc(C#N)cc3[nH]c21` the value was 3%.
On to `CCn1c(-c2nonc2N)nc2c(C#CC(C)(C)O)ncc(OCCCCN)c21.O=C(O)C(F)(F)F.O=C(O)C(F)(F)F` [GSK507274], for which the “%Inh” value is reported as 43%.
On the same count and under the same terms, the figure for `COc1cc(Nc2nccc(-c3c(-c4cccc(NC(=O)c5c(F)cccc5F)c4)nn4ncccc34)n2)cc(OC)c1OC` [GSK327238] is 71%.
